{"source": "PubChem BioAssay AID720575", "about": "(National Center for Advancing Translational Sciences (NCATS), 2013)", "experiment": "qHTS Assay for Inhibitors of Hepatitis C Virus (HCV): Confirmation Assay for Cherry-picked Compounds", "details": "Potency: inhibition", "description": "Hepatitis C virus (HCV) infects about 200 million people in the world. Many infected people progress to chronic liver disease including cirrhosis with a risk of developing liver cancer. To date, there is no effective vaccine for hepatitis C. Current therapy based on interferon is only effective in about half of the patients and is associated with significant adverse effects. The fraction of people with HCV who can complete a successful treatment is estimated to be no more than 10 percent. Recent development of direct-acting antivirals against HCV, such as protease and polymerase inhibitors, is promising but still requires combination with peginterferon and ribavirin for maximal efficacy. In addition, these agents are associated with high rate of resistance and many have significant side effects. Due to the lack of a culture system for infectious HCV, the search for new HCV drugs has been greatly hampered. […] High-throughput screening (HTS) with an infectious HCV system would cover the complete spectrum of potentially druggable targets in all stages of HCV lifecycle, and would have more biological relevance than other cell-based assays. […]\nCells were plated in a 1536-wel tissue culture grade plates at a final concentration of 1,000 cells/well (3 uL volume). […] The luciferase activity was read for 15 sec using the PerkinElmenr ViewLux plate reader.", "note": "Some of the results follow. A call without a number means that no potency is given here. Records with an inconclusive call do not appear. Calls of active or inactive are those of the source. The call rests on the fitted dose curve; in most records, active means well fitted inhibition curve with a large enough effect; inconclusive means small, poorly fitted or top-dose-only effect; inactive means no such curve, though single readings can be large or run the other way. Further: nearly all actives have a fitted effect of over 80% in size.", "data": [{"smiles": "CC[N+]1(C)CCCC(OC(=O)C(O)(c2ccccc2)c2ccccc2)C1", "note": "(configuration not stated)", "values": [{"measurement": "Potency", "result": "inactive"}]}, {"smiles": "CC1=CC(=Cc2sc3ccccc3[n+]2C)C=C(C)O1", "values": [{"measurement": "Potency", "result": "4.99 µM (active)"}]}]}
